Source: PubChem BioAssay
Sampled rows, rich in hits. Any-hit rate of the full collection: about 1.9%.
Hsp70 act: switches on Hsp70 transcription; HeLa Hsp70 promoter luciferase reporter, luminescence; scaled: vehicle 0, proteasome-inhibitor control 100%; activation, % at 10 µM; 0.04% of 200,000 active; AID 1203;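 active means activation above the mean across all tested compounds plus 3 SD, cutoff set per campaign, cut at about 5.5% in these data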;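 further: 100% = MG132 at 30 µM as the positive control and 0% = DMSO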
TNF death inh: blocks TNF-alpha induced death of Jurkat FADD-/- cells. 0.068% of 220,000 active. activation (protection from cell death), % at 10 µM. AID 463075. Jurkat FADD-/- TNF necroptosis rescue, ATP luminescence, 24 h; 0 = TNF only, 100 = no-TNF cells;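 active means activation, meaning protection from cell death, of at least 50% relative to plate controls; inactive means activation below 50%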;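 further: necroptosis triggered by 40 ng/mL TNF-alpha added together with compound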
HSF-1 act: increases HSF-1 driven luciferase reporter signal; NIH3T3-HGL HSF-1 luciferase reporter, MG132, 8 h; 100% = twice DMSO control signal; 1.7% of 300,000 active; activation, % at 9 µM; AID 504408;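 active means mean replicate activation of at least 50% with a set share of replicates each reaching 50%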;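 further: 0% = median of the neutral control wells and 100% = twice that signal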
L929 necroptosis: L929 zVAD cell death inhibition | viability rescue, % at 10 µM | L929 zVAD necroptosis rescue, ATP luminescence, 24 h; with zVAD 60 µM | 0.38% of 220,000 active;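 active means activation, scaled between plate controls, above about 75%, limit read from the data; inactive means activation under that limit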;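 further: 0% = zVAD with DMSO and 100% = DMSO alone without zVAD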
* marks the source's active call; other numbers are inactive results; ? = inconclusive; · = no result shown.

SMILES | Hsp70 act | TNF death inh | HSF-1 act | L929 necroptosis
COC(=O)c1ccc(N=NN2CCCCCC2)cc1 | 0 | 1 | 75* | -1
CC(=O)N/C(N)=N/c1nc2cc([N+](=O)[O-])ccc2o1 | · | -5 | 72* | 2
Cc1ccc(NC(=O)CSc2ccc(-c3cccnc3)nn2)cc1 | · | · | 9 | ·
O=S(=O)(c1ccc(Br)cc1)c1cnc2ccccc2n1 | 0 | 5 | 30 | 47
CCc1cc(C(=O)c2ccc(OC)cc2)c(N)s1 | · | -3 | 59* | 0
c1ccc2oc(SCc3cn4ccccc4n3)nc2c1 | 1 | -1 | 64* | 0
O=C(Nc1ccccc1)c1nc2ccccc2s1 | 0 | -2 | 59* | 1
CC(Oc1ccccc1)C(=O)Nc1ccc(S(=O)(=O)N2CCCC2)cc1 (centres undefined) | · | · | -1 | ·
Cc1cc(C)n(C(=O)CCCn2cc([N+](=O)[O-])cn2)n1 | 0 | 0 | 27 | -1
CCOC(=O)C(NC(=O)N(C)C)(Nc1sc(C)c(CC)c1C#N)C(F)(F)F (centres undefined) | 0 | 3 | -28 | 1
COc1ccc(C2C=C(C)Nc3nc4ccccc4n32)cc1 (centres undefined) | 0 | 0 | ? | 1
NC(=O)c1c(NC(=O)c2ccccc2F)sc2c1CCCC2 | · | · | 75* | ·
Cc1cc(OCc2nc(-c3cccs3)no2)cc(C)c1Cl | 1 | 1 | 17 | 0
CCCn1c(SCC(=O)c2cc(OC)ccc2OC)nnc1C(C)C | 0 | -1 | 90* | 0
COc1ccc(-n2c(=O)c(CCC(=O)N(C)Cc3ccccc3C)nc3ccccc32)cc1 | 0 | -2 | 7 | -2
O=C(CC(c1ccco1)S(=O)(=O)c1ccccc1)c1ccc(F)cc1 (centres undefined) | -1 | 3 | 220* | 1
Cc1cc(C)nc(NC2=NCCN2C(=S)Nc2ccc(C)c(C)c2)n1 | · | 4 | 1 | 1
CCCCCCc1ccc(-c2ncc(N)cn2)cc1 | 0 | -5 | 51* | 0
COC(=O)c1ccc(CSc2nc3ccccc3c(=O)n2C)o1 | · | · | -14 | ·
Fc1ccc(OCc2nnc(-c3ccccc3Br)o2)c(Cl)c1 | · | · | 68* | ·
O=C(NCCN1C(=O)S/C(=C\c2ccc(Cl)c([N+](=O)[O-])c2)C1=O)C1=COCCO1 | · | · | 9 | ·
O=C(Nc1ccc([N+](=O)[O-])cc1)Nc1ccc2c(c1)OCCO2 | 0 | 0 | 64* | 0
O=C(Nc1nnc(S(=O)(=O)N2CCN(c3ccc(F)cc3)CC2)s1)c1ccccc1 | · | · | -5 | ·
Cc1ccc(/C(C#N)=C\c2ccc(N3CCOCC3)o2)cc1 | 1 | -6 | 76* | 2
C=CS(=O)(=O)c1sc(Cl)c(N2CCOCC2)c1[N+](=O)[O-] | 0 | -1 | 74* | 3
SMILES | Hsp70 act | TNF death inh | HSF-1 act | L929 necroptosis
CCOC(=O)Nc1csnn1 | · | 3 | -6 | 0
Cc1cccc(CSc2cccc3cccnc23)c1 | 0 | -14 | 288* | 29
Cc1ccc(C2=NN(S(C)(=O)=O)C(c3ccc4c(c3)OCO4)C2)cc1 (centres undefined) | 0 | 0 | 80* | 0
O=C(/C=C/c1nc2ccccc2s1)N1CCCCCC1 | 0 | 2 | 75* | 31
CC(=O)Nc1ccc2c(c1)n(C)c(=O)n2C | 0 | 0 | 2 | 0
O=S1(=O)CCOC[C@H](c2ccccc2)N1Cc1ccccc1 | · | · | 3 | ·
Cc1ccc(S(=O)(=O)NCC(=O)N(CC(=O)NCC2CCCO2)Cc2ccc(Cl)cc2)cc1 (centres undefined) | · | · | 52* | ·
O=S(=O)(Nc1ccc2c(c1)nc1n2CCN(Cc2ccccc2)C1)c1ccc(Cl)cc1 | 0 | -13 | 67* | 0
O=c1c(S(=O)(=O)c2ccc(Cl)cc2)cn(Cc2cccc(F)c2)c2ccc(F)cc12 | 0 | 5 | 14 | 1
CC(=O)c1sc(NC(=O)Cc2c(F)cccc2Cl)nc1C | · | · | 3 | ·
Cc1ccc(OCC(O)Cn2nc(C)cc2C)cc1 (centres undefined) | 0 | 1 | 12 | 1
Cc1[nH][nH]c(=O)c1C=NCc1cccs1 | 0 | 0 | 69* | 2
O=C1/C(=C\c2ccc([N+](=O)[O-])cc2)CCc2ccccc21 | 0 | -4 | 60* | 0
O=C(Nc1nc2ccc(F)cc2s1)c1ccccn1 | 0 | -11 | 110* | 25
Cc1c(C(=O)c2ccccc2C(=O)O)sc2ccccc12 | · | · | 17 | ·
Cc1ccc(S(=O)(=O)c2cn(Cc3ccc(F)cc3)c3cc4c(cc3c2=O)OCO4)cc1 | 0 | 2 | 43 | 1
Cc1ccc(N2C(=O)CC(NNc3nc4ccccc4s3)C2=O)cc1 (centres undefined) | 0 | -1 | 43 | 1
Cc1cccc(-n2ncc3c(N(C)Cc4ccccc4)ncnc32)c1 | · | 2 | 61* | 0
CN(c1cccc(NC(=O)Nc2cccc(Cl)c2)c1)S(C)(=O)=O | 0 | -3 | 66* | 32
O=C(Nc1ccc(OCC(F)(F)C(F)F)c(C(F)(F)F)c1)c1ccccc1O | 0 | -21 | 66* | 3
Cc1ccc(/C=C2\C(=O)Nc3ccccc32)o1 | 0 | 0 | 8 | 78*
O=S(=O)(CCc1nc2ccccc2s1)c1ccc(Cl)cc1 | 0 | 1 | -1 | 2
Cc1ccc(N2CCN(S(=O)(=O)c3c(C)nc4scc(C)n4c3=O)CC2)c(C)c1 | · | · | 19 | ·
O=C(CSc1nnc(-c2ccco2)o1)N1c2ccccc2CCc2ccccc21 | 0 | -6 | 6 | 0
CC(=O)Nc1ccc(C(=O)NNC(=O)c2ccc(Cl)cc2)cc1 | · | · | 3 | ·
SMILES | Hsp70 act | TNF death inh | HSF-1 act | L929 necroptosis
CC(CC(=O)Nc1cccc(F)c1)S(=O)(=O)c1ccc2c(c1)NC(=O)CO2 (centres undefined) | · | · | 1 | ·
O=C(Nc1cccc(Cl)c1)N(Cc1nc2ccccc2c(=O)[nH]1)C1CCCC1 | 0 | -4 | 54* | 0
O=C(CCS(=O)(=O)c1ccccc1)Nc1ccccn1 | · | · | 59* | ·
Cc1ccc(C(=O)Cn2nnc(-c3ccccc3-n3cnnn3)n2)cc1 | 0 | 1 | 73* | 1
Cc1cccc(NC(=O)C2Cc3ccccc3O/C2=N\O)c1 (centres undefined) | · | · | 32 | ·
O=C(Nc1ccc(-c2nc3ccccc3o2)cc1)c1cccnc1 | 0 | -3 | 55* | 7
O=C(N/N=C\c1ccco1)Nc1cccc(Cl)c1 | 0 | 4 | 69* | 46
COc1ccc(OC)c(CC(=O)N2CCc3cc(OC)c(OC)cc3C2)c1 | · | · | 0 | ·
CCOc1ccc(CCNC(=O)COC(=O)c2cc(=O)[nH]c3ccccc23)cc1OCC | · | · | -22 | ·
CC1CCCCC1NC(=O)/C=C/c1nc2ccccc2s1 (centres undefined) | 0 | 2 | 36 | 3
